# Measurements: PubChem BioAssay AID1159580 (chemical genetic matrix, 2015)
# In all, about 5,500 compounds went through this assay and about 2,000 (36%) were called active. Another 18% or so got no clear call; they are omitted. The list shows a part of the results. A number with no mark means an inactive call. Cut-off read from the data, not from the text of the source: active = normalized growth mostly below about 0.91 (no sharp cut-off); inconclusive = no clear call, values can overlap the other calls; inactive = mostly above about 0.92.
# Experiment: chemical genetic growth profiling, strain panel (AID 1159580);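 note: tested at 20 µM; growth read once vehicle control cultures reached saturation at 30 °C; 1 = growth at the plate median or of vehicle wells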
# Details: growth OD
# [1] = S. cerevisiae deletion strains, locus YDL101C, strain DUN1, stronger effect = lower value
# [2] = S. cerevisiae deletion strains, locus YHR030C, strain SLT2, stronger effect = lower value
compound,measurement,setting,value
CC(C)(C)C(=O)c1sc2sc(C(=O)C(C)(C)C)c(N)c2c1N,normalized growth,"S. cerevisiae deletion strains, locus YAR019C, strain CDC15, stronger effect = lower value",0.993
same,normalized growth,"S. cerevisiae deletion strains, locus YBL105C, strain PKC1, stronger effect = lower value",0.992
same,normalized growth,"S. cerevisiae deletion strains, locus YBR135W, strain CKS1, stronger effect = lower value",0.984
same,normalized growth,"S. cerevisiae deletion strains, locus YBR136W, strain MEC1, stronger effect = lower value",0.984
same,normalized growth,"S. cerevisiae deletion strains, locus YBR160W, strain CDC28, stronger effect = lower value",0.994
same,normalized growth,"S. cerevisiae deletion strains, locus YDL017W, strain CDC7, stronger effect = lower value",0.993
same,normalized growth,"S. cerevisiae deletion strains, locus YDL028C, strain MPS1, stronger effect = lower value",0.992
same,normalized growth,[1],0.981
same,normalized growth,"S. cerevisiae deletion strains, locus YDL108W, strain KIN28, stronger effect = lower value",0.989
same,normalized growth,"S. cerevisiae deletion strains, locus YDL132W, strain cdc53, stronger effect = lower value",0.975
same,normalized growth,"S. cerevisiae deletion strains, locus YDL214C, strain PRR2, stronger effect = lower value",0.835
same,normalized growth,"S. cerevisiae deletion strains, locus YDR052C, strain DBF4, stronger effect = lower value",0.999
same,normalized growth,"S. cerevisiae deletion strains, locus YDR054C, strain cdc34, stronger effect = lower value",0.983
same,normalized growth,"S. cerevisiae deletion strains, locus YDR226W, strain ADK1, stronger effect = lower value",0.976
same,normalized growth,"S. cerevisiae deletion strains, locus YDR477W, strain SNF1, stronger effect = lower value",0.875
same,normalized growth,"S. cerevisiae deletion strains, locus YER123W, strain YCK3, stronger effect = lower value",0.752
same,normalized growth,"S. cerevisiae deletion strains, locus YER133W, strain GLC7, stronger effect = lower value",0.862
same,normalized growth,"S. cerevisiae deletion strains, locus YFL009W, strain cdc4, stronger effect = lower value",0.988
same,normalized growth,"S. cerevisiae deletion strains, locus YFL029C, strain CAK1, stronger effect = lower value",0.991
same,normalized growth,"S. cerevisiae deletion strains, locus YFR003C, strain YPI1, stronger effect = lower value",0.997
same,normalized growth,"S. cerevisiae deletion strains, locus YFR019W, strain FAB1, stronger effect = lower value",0.47 (active)
same,normalized growth,"S. cerevisiae deletion strains, locus YFR028C, strain CDC14, stronger effect = lower value",0.982
same,normalized growth,"S. cerevisiae deletion strains, locus YGR040W, strain KSS1, stronger effect = lower value",0.879
same,normalized growth,"S. cerevisiae deletion strains, locus YGR052W, strain FMP48, stronger effect = lower value",0.689
same,normalized growth,"S. cerevisiae deletion strains, locus YGR092W, strain DBF2, stronger effect = lower value",0.894
same,normalized growth,[2],0.152 (active)
same,normalized growth,"S. cerevisiae deletion strains, locus YHR079C, strain IRE1, stronger effect = lower value",0.274 (active)
same,normalized growth,"S. cerevisiae deletion strains, locus YHR082C, strain KSP1, stronger effect = lower value",0.62
same,normalized growth,"S. cerevisiae deletion strains, locus YHR205W, strain SCH9, stronger effect = lower value",0.872
same,normalized growth,"S. cerevisiae deletion strains, locus YIL147C, strain SLN1, stronger effect = lower value",0.995
same,normalized growth,"S. cerevisiae deletion strains, locus YJL095W, strain BCK1, stronger effect = lower value",0.52
same,normalized growth,"S. cerevisiae deletion strains, locus YJL128C, strain PBS2, stronger effect = lower value",0.931
same,normalized growth,"S. cerevisiae deletion strains, locus YJL157C, strain FAR1, stronger effect = lower value",0.785
same,normalized growth,"S. cerevisiae deletion strains, locus YJR016C, strain ILV3, stronger effect = lower value",0.99
same,normalized growth,"S. cerevisiae deletion strains, locus YJR066W, strain TOR1 (second series), stronger effect = lower value",0.823
same,normalized growth,"S. cerevisiae deletion strains, locus YJR066W, strain TOR1, stronger effect = lower value",0.589
same,normalized growth,"S. cerevisiae deletion strains, locus YKL048C, strain ELM1, stronger effect = lower value",0.983
same,normalized growth,"S. cerevisiae deletion strains, locus YKL067W, strain YNK1, stronger effect = lower value",0.902
same,normalized growth,"S. cerevisiae deletion strains, locus YKL101W, strain HSL1, stronger effect = lower value",0.962
same,normalized growth,"S. cerevisiae deletion strains, locus YKL193C, strain SDS22, stronger effect = lower value",0.987
same,normalized growth,"S. cerevisiae deletion strains, locus YKL203C, strain TOR2, stronger effect = lower value",0.936
same,normalized growth,"S. cerevisiae deletion strains, locus YLR113W, strain HOG1, stronger effect = lower value",0.663 (active)
same,normalized growth,"S. cerevisiae deletion strains, locus YLR133W, strain CKI1, stronger effect = lower value",0.888
same,normalized growth,"S. cerevisiae deletion strains, locus YLR403W, strain SFP1, stronger effect = lower value",0.851
same,normalized growth,"S. cerevisiae deletion strains, locus YML070W, strain DAK1, stronger effect = lower value",0.704
same,normalized growth,"S. cerevisiae deletion strains, locus YMR001C, strain CDC5, stronger effect = lower value",0.993
same,normalized growth,"S. cerevisiae deletion strains, locus YMR205C, strain PFK2 (second series), stronger effect = lower value",0.965
same,normalized growth,"S. cerevisiae deletion strains, locus YMR277W, strain FCP1, stronger effect = lower value",0.989
same,normalized growth,"S. cerevisiae deletion strains, locus YNL006W, strain LST8, stronger effect = lower value",0.999
same,normalized growth,"S. cerevisiae deletion strains, locus YNL020C, strain ARK1, stronger effect = lower value",0.892
same,normalized growth,"S. cerevisiae deletion strains, locus YNL161W, strain CBK1, stronger effect = lower value",0.994
same,normalized growth,"S. cerevisiae deletion strains, locus YNL183C, strain NPR1, stronger effect = lower value",0.855
same,normalized growth,"S. cerevisiae deletion strains, locus YNL207W, strain RIO2, stronger effect = lower value",0.989
same,normalized growth,"S. cerevisiae deletion strains, locus YNL222W, strain SSU72, stronger effect = lower value",0.993
same,normalized growth,"S. cerevisiae deletion strains, locus YNL307C, strain MCK1 (second series), stronger effect = lower value",0.97
same,normalized growth,"S. cerevisiae deletion strains, locus YOL078W, strain AVO1, stronger effect = lower value",0.987
same,normalized growth,"S. cerevisiae deletion strains, locus YOL136C, strain PFK27, stronger effect = lower value",0.6 (active)
same,normalized growth,"S. cerevisiae deletion strains, locus YOR061W, strain CKA2, stronger effect = lower value",0.915
same,normalized growth,"S. cerevisiae deletion strains, locus YOR119C, strain RIO1, stronger effect = lower value",1.01
same,normalized growth,"S. cerevisiae deletion strains, locus YOR231W, strain MKK1, stronger effect = lower value",0.682
same,normalized growth,"S. cerevisiae deletion strains, locus YOR329C, strain SCD5, stronger effect = lower value",0.991
same,normalized growth,"S. cerevisiae deletion strains, locus YPL031C, strain PHO85, stronger effect = lower value",0.804
same,normalized growth,"S. cerevisiae deletion strains, locus YPL153C, strain RAD53, stronger effect = lower value",0.692
same,normalized growth,"S. cerevisiae deletion strains, locus YPL204W, strain HRR25, stronger effect = lower value",0.646 (active)
same,normalized growth,"S. cerevisiae deletion strains, locus YPL209C, strain IPL1, stronger effect = lower value",0.993
same,normalized growth,"S. cerevisiae deletion strains, locus YPL256C, strain CLN2, stronger effect = lower value",0.326 (active)
same,normalized growth,"S. cerevisiae deletion strains, locus YPR025C, strain CCL1, stronger effect = lower value",0.991
same,normalized growth,"S. cerevisiae deletion strains, locus YPR106W, strain ISR1, stronger effect = lower value",0.995
same,normalized growth,"S. cerevisiae deletion strains, locus YPR111W, strain DBF20, stronger effect = lower value",0.99
same,normalized growth,"S. cerevisiae deletion strains, strain NNK1, stronger effect = lower value",0.996
same,normalized growth,"S. cerevisiae deletion strains, strain TSCII, stronger effect = lower value",0.994
CC(C)(C)c1ccc(-c2cc(N)c(C(N)=O)s2)cc1,normalized growth,"S. cerevisiae deletion strains, locus YAL013W, strain DEP1, stronger effect = lower value",0.978
same,normalized growth,"S. cerevisiae deletion strains, locus YBR229C, strain ROT2, stronger effect = lower value",0.997
same,normalized growth,"S. cerevisiae deletion strains, locus YCL061C, strain MRC1, stronger effect = lower value",1.01
same,normalized growth,[1],1.01
same,normalized growth,"S. cerevisiae deletion strains, locus YDR150W, strain NUM1, stronger effect = lower value",0.974
same,normalized growth,"S. cerevisiae deletion strains, locus YEL061C, strain CIN8, stronger effect = lower value",0.967
same,normalized growth,"S. cerevisiae deletion strains, locus YGR078C, strain PAC10, stronger effect = lower value",1.01
same,normalized growth,[2],0.761
same,normalized growth,"S. cerevisiae deletion strains, locus YHR087W, strain rtc3, stronger effect = lower value",1.02
same,normalized growth,"S. cerevisiae deletion strains, locus YJR043C, strain POL32, stronger effect = lower value",0.979
same,normalized growth,"S. cerevisiae deletion strains, locus YJR075W, strain HOC1, stronger effect = lower value",1
same,normalized growth,"S. cerevisiae deletion strains, locus YKL190W, strain CNB1, stronger effect = lower value",1
same,normalized growth,"S. cerevisiae deletion strains, locus YLR039C, strain RIC1, stronger effect = lower value",0.93
same,normalized growth,"S. cerevisiae deletion strains, locus YLR058C, strain SHM2 (second series), stronger effect = lower value",1.01
same,normalized growth,"S. cerevisiae deletion strains, locus YLR085C, strain ARP6, stronger effect = lower value",0.987
same,normalized growth,"S. cerevisiae deletion strains, locus YLR262C, strain YPT6, stronger effect = lower value",0.827
same,normalized growth,"S. cerevisiae deletion strains, locus YML094W, strain GIM5, stronger effect = lower value",1.01
same,normalized growth,"S. cerevisiae deletion strains, locus YMR219W, strain ESC1, stronger effect = lower value",0.996
same,normalized growth,"S. cerevisiae deletion strains, locus YMR263W, strain SAP30, stronger effect = lower value",0.967
same,normalized growth,"S. cerevisiae deletion strains, locus YMR307W, strain GAS1, stronger effect = lower value",0.881
same,normalized growth,"S. cerevisiae deletion strains, locus YNL153C, strain GIM3, stronger effect = lower value",1
same,normalized growth,"S. cerevisiae deletion strains, locus YNL298W, strain CLA4 (second series), stronger effect = lower value",0.966
same,normalized growth,"S. cerevisiae deletion strains, locus YNL322C, strain KRE1, stronger effect = lower value",0.985
same,normalized growth,"S. cerevisiae deletion strains, locus YNR030W, strain Alg12, stronger effect = lower value",0.942
same,normalized growth,"S. cerevisiae deletion strains, locus YOL006C, strain TOP1, stronger effect = lower value",0.946
same,normalized growth,"S. cerevisiae deletion strains, locus YPL055C, strain LGE1, stronger effect = lower value",0.916
same,normalized growth,"S. cerevisiae deletion strains, locus YPL241C, strain CIN2, stronger effect = lower value",0.983
same,normalized growth,"S. cerevisiae deletion strains, locus YPR135W, strain CTF4, stronger effect = lower value",0.783
same,normalized growth,"S. cerevisiae strains, strain wild type, stronger effect = lower value",0.989
